Key:
Assay in all cases: relative growth (AUC of 72 h growth curve relative to DMSO control, dAUC) (ratio); higher = more growth (less inhibition), active = hit call of the paper
Details in all cases: 20 µM;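 active = growth AUC significantly below the DMSO wells by Dunnett test; inactive = the rest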
[1] = tested on: Aeromonas 1 (Aeromonas sp. AE235)
Procedure, shortened: (§1)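 Whole sediment communities and bacterial isolates from Icelandic stream sediments and Silwood Park soil were brought to carrying capacity in Luria–Bertani medium. They were then diluted 1:100 into 96-well plates with each chemical at 20 µM in 1% DMSO, and A600 was recorded every hour for 72 h. The area under each growth curve, integrated by spline, was averaged across three biological replicates. This figure, divided by the mean of the DMSO controls, gives relative growth (dAUC).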

[2] = tested on: Aeromonas 2 (Aeromonas sobria)
Procedure, shortened: as §1

[3] = tested on: Aeromonas 3 (Aeromonas popoffii)
Procedure, shortened: as §1

[4] = tested on: Argrobacterium 1 (Agrobacterium sp.)
Procedure, shortened: as §1

[5] = tested on: Arthrobacter 1 (Arthrobacter humicola)
Procedure, shortened: as §1

[6] = tested on: Arthrobacter 2 (Arthrobacter humicola)
Procedure, shortened: as §1

[7] = tested on: Arthrobacter 3 (Arthrobacter sp.)
Procedure, shortened: as §1

Community 4 = tested on: Community 4
Procedure, shortened: as §1

Community 6 = tested on: Community 6
Procedure, shortened: as §1

Community 7 = tested on: Community 7
Procedure, shortened: as §1

Community 8 = tested on: Community 8
Procedure, shortened: as §1

Community 9 = tested on: Community 9
Procedure, shortened: as §1

[8] = tested on: Flavobacterium 1 (Flavobacterium glaciei)
Procedure, shortened: as §1

[9] = tested on: Flavobacterium 2 (Flavobacterium succinicans)
Procedure, shortened: as §1

[10] = tested on: Hymenobacter 1 (Hymenobacter glaciei)
Procedure, shortened: as §1

[11] = tested on: Microbacterium 1 (Microbacterium arborescens)
Procedure, shortened: as §1

[12] = tested on: Neobacillus 1 (Neobacillus soli)
Procedure, shortened: as §1

[13] = tested on: Oryzobacter 1 (Oryzobacter terrae)
Procedure, shortened: as §1

[14] = tested on: Paenibacillus 1 (Paenibacillus castaneae)
Procedure, shortened: as §1

Measured: relative growth

ClC1C(Cl)C(Cl)C(Cl)C(Cl)C1Cl (stereo unspecified)
inactive: [1] 1.02 | [2] 0.964 | [3] 0.994 | [4] 1 | [5] 1.04 | [6] 0.837 | [7] 0.909 | Community 4 0.976 | Community 6 0.931 | Community 7 1.03 | Community 8 0.993 | Community 9 0.963 | [8] 0.862 | [9] 0.932 | [10] 0.999 | [11] 1.01 | [12] 0.941 | [13] 1.13 | [14] 0.961

Clc1ccc(C(c2ccc(Cl)cc2)C(Cl)(Cl)Cl)cc1
inactive: [1] 0.999 | [2] 0.972 | [3] 0.973 | [4] 1.02 | Community 4 0.976 | Community 6 0.983 | Community 7 1.11 | Community 8 0.997 | Community 9 1.03 | [8] 0.767 | [9] 0.979 | [10] 0.976 | [11] 0.973 | [12] 1.1 | [13] 1.06 | [14] 0.913
active: [5] 0.353 | [6] 0.211 | [7] 0.316

COc1cc(OC)nc(NC(=O)NS(=O)(=O)c2ncccc2C(=O)N(C)C)n1
inactive: [1] 1.06 | [2] 1.01 | [3] 1.03 | [4] 0.995 | [5] 0.976 | [6] 1.11 | [7] 1.05 | Community 4 1.08 | Community 6 1.06 | Community 7 1.02 | Community 8 1.07 | Community 9 1.08 | [8] 1.12 | [9] 1.08 | [10] 1.16 | [11] 1.04 | [12] 1.1 | [13] 0.98 | [14] 1.08

CCCCc1c(C)nc(NCC)nc1OS(=O)(=O)N(C)C
inactive: [1] 0.942 | [2] 0.942 | [3] 1.04 | [4] 1.03 | [5] 0.911 | [6] 0.863 | [7] 0.926 | Community 4 0.948 | Community 6 0.944 | Community 7 1.04 | Community 8 1.05 | Community 9 0.969 | [8] 0.978 | [9] 0.904 | [10] 1.06 | [11] 1.02 | [12] 0.963 | [13] 1.09 | [14] 0.906

From the supplement of paper PMC12067926
